Compound activity (PubChem)
A selection: hits, their analogues and other compounds. The true share with any hit is near 6.1%.
ATXN viability: viability counter-screen for ATXN expression inhibitors. S2 cells (HEK-293 line with an ATXN2-luciferase reporter) viability, CellTiter-Fluor protease fluorescence, 24 h. Potency, µM (doses to about 56.7 µM), usual class: cytotoxic. 400,000 compounds, 0.49% hits; further: nearly all actives have a fitted effect of over 40% in size
VP16 counter: counter-screen for ROR gamma inhibitors: Gal4-VP16 reporter | Potency, µM (series often up to 53.6 µM), inactives show top-dose activity, negative = inhibition, most hits filed as inhibitors | AID 2546 | Drosophila S2 Gal4-VP16 UAS-luciferase, luminescence, 20 h | 310,000 compounds, 3.5% hits;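 further: Gal4-VP16 expression switched on by copper sulfate through the metallothionein promoter; on the % scale 0 is the no-effect control and ±100 the full control effect; nearly all actives have a fitted effect of over 50% in size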
RORgamma inh: ROR gamma (mouse) transcription inhibition; P51450; Drosophila S2 Gal4-RORgamma UAS-luciferase reporter, 20 h; Potency, µM (titrated, usually from 53.6 µM), inactives show top-dose activity change, negative = inhibition, hits mostly inhibitors; 310,000 compounds, 5.4% hits; AID 2551; further: on the % scale 0 is the no-effect control and ±100 the full control effect; nearly all actives have a fitted effect of over 60% in size
Target sequence (P51450 whole entry, looked up, the tested form may be a part): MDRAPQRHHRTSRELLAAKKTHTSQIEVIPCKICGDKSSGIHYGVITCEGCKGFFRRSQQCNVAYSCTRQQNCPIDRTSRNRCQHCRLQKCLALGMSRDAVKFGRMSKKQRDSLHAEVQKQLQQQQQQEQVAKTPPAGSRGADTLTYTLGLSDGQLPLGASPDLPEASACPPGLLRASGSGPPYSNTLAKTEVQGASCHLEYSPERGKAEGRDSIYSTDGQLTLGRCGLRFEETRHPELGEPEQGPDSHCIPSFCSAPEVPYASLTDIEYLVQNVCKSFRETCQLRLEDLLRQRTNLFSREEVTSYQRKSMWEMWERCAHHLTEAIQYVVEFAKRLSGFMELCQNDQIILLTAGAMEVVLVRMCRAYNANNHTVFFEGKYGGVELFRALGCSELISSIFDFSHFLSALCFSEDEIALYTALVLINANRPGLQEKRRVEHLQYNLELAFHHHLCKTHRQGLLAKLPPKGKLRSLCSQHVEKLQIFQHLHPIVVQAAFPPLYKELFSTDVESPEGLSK
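Drosophila S2 cells stably expressing Gal4-DBD/mouse RORγ fusion under metallothionein promoter plus UAS-luciferase; compound 1 h, then 700 uM CuSO4 induction for 20 h at ambient temperature; inhibition read as reduced luminescence.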
TGFb SMAD3 inh: TGF-b pathway inhibition | HepG2 CAGA-GFP TGF-b/SMAD3 reporter, GFP fluorescence, 18 h; TGF-beta stimulated, 500 pg/mL final | Potency, µM (highest dose often 46.1 µM), for the others: at the top dose activity, negative = inhibition, usual class: inhibitors | 410,000 compounds, 1.2% hits | AID 588855; further: on the % scale 0 is the no-effect control and ±100 the full control effect; nearly all actives have a fitted effect of over 65% in size
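Smad-responsive CAGA-GFP expression was quantified in HEPG2 cells exposed to compounds and 500 pg/mL final TGF-beta for 18 h at 37 degrees C; unstimulated wells defined full inhibition.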
HepG2 viability: counter-screen for TGF-b inhibitors: cytotoxicity in HepG2 cells; HepG2 CAGA-GFP viability, ATP luminescence, 18 h; Potency, µM (top dose mostly 46.1 µM), without a hit: top-dose activity change, negative = cytotoxicity, usual class: cytotoxic; 410,000 compounds, 0.76% hits; AID 588856
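CellTiter-Glo luminescence gave cytotoxicity after 18 hours at 37 degrees C. The cells were HepG2 CAGA-GFP in 1% FBS DMEM, stimulated with 500 pg/mL TGF-beta after compound addition. %Activity was normalised to no-cell wells (complete cell-killing) and DMSO (no toxicity), and curves were fitted and classified.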
ATXN2 expr inh: inhibitors of ATXN2 expression. HEK-293 ATXN2-luciferase reporter, luminescence, 24 h. Potency, µM (highest dose often 57 µM), for inactives: top-dose activity change, negative = inhibition, hits mostly inhibitors. 360,000 compounds, 0.72% hits. AID 1745845; further: on the % scale 0 is the no-effect control and ±100 the full control effect; nearly all actives have a fitted effect of over 55% in size
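ATXN2-luciferase reporter cells (luciferase flanked by upstream and downstream ATXN2 gene portions) were treated 24 h at 37 °C with compounds at up to 57 uM. SteadyGlo luminescence gave expression; GF-AFC fluorescence gave viability.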
The depositor's hits bear a star; i = inactive; ? = inconclusive; nt = no result given; [ ] = dose if it differs, or a comment. The call rests on the fitted dose curve; in most records, active means well fitted curve in the direction sought with a large enough effect; inconclusive means small, poorly fitted or top-dose-only effect, or another doubt; inactive means no such curve, though single readings can be large; an effect the other way counts as inactive or inconclusive. Potency means the concentration at half of the fitted maximal effect.

SMILES	ATXN viability	VP16 counter	RORgamma inh	TGFb SMAD3 inh	HepG2 viability	ATXN2 expr inh
CCOC(=O)c1cc(S(=O)(=O)Nc2cc(C)c(Cl)cc2OC)[nH]n1	i	nt	nt	?	-49%	-4%
CN(C)c1ccc(/C=C2/CCc3ccccc32)cc1	nt	nt	nt	16µM*	-51%	nt
Cc1ccc(C(=O)NC(=S)NNC(=O)COc2ccc([N+](=O)[O-])cc2)cc1	i	11µM*	11µM*	1%	-2%	-1%
CC1CCC2C(=O)N3C(CCC(C)C3c3ccccc3Br)C(=O)N2C1c1ccc(C#CCN(C)C)cc1 (stereo not given)	nt	-1%[10 µM]	10%[10 µM]	nt	nt	nt
C/C(=N\Nc1ccccn1)c1ccc(C(C)C)cc1	i	11µM*	4µM*	13µM*	-36%	31%
CCOc1ccc(C(=S)NC2CCCCC2)cc1OCC	i	nt	nt	-2%	-1%	6%
CCc1nc2c(OCCC3CCCCC3)cccn2c1N(C)C(=O)c1ccc(OC)cc1	?	nt	nt	?	-81%	?
CCCOc1ccc(C(=O)C(c2ccccc2)N2CCOCC2)cc1 (stereo not given)	i	-4%	23%	-2%	-14%	-15%
Cc1cc2ccccn2c1C(=O)c1ccc([N+](=O)[O-])o1	?	?	-41%	11µM*	11µM*	?
CN(C)c1ccc(/C=C2\C=Cc3ccccc32)cc1F	nt	nt	nt	6%	-27%	nt
O=C(NCCCN1CCN(c2ccccc2F)CC1)c1ccc2nc(CCc3ccccc3)oc2c1	nt	nt	nt	?	11µM*	nt
COc1ccccc1NC(=S)NCc1ccc(F)cc1	i	?	32µM*	-2%	-5%	-11%
CC1=C(C#N)C(C)(C)C(C#N)=C(C)N1	i	nt	nt	-1%	1.1µM*	nt
CCc1nc2cc(C(=O)NC3CCOC(C)(C)C3)cc(NC(=O)c3ccccc3OC)c2n1C (stereo not given)	i	nt	nt	nt	nt	nt
CCC1Sc2ccc(S(=O)(=O)CCC(=O)Nc3ccc(NC(C)=O)cc3)cc2NC1=O (stereo not given)	i	-23%	-28%	0%	-1%	12%
Cc1cc2c3c(c1C)C1(C(=O)N3C(C)(C)CC2C)C(C#N)=C(N)Oc2cc(O)ccc21 (stereo not given)	22µM*	-1%	5%	?	-39%	?
O=C(CN1C(=O)CCc2cc(S(=O)(=O)N3CCOCC3)ccc21)Nc1cccc(Cl)c1	i	nt	nt	-18%	1%	9%
CC1=CSC2=NC(=O)/C(=C\c3cccn3-c3ccc([N+](=O)[O-])cc3)C(=N)N12	i	3.2µM*	?	-15%	-39%	-7%
CCOC(=O)c1ccccc1NC(=O)N1CCCn2nc(C)cc21	?	nt	nt	18%	1%	-30%
CCOC(=O)c1sc(NC(=O)c2cc3ccccc3o2)nc1C	i	?	4µM*	8%	-27%	42%
CCc1nc(-c2ccc(C)c(S(=O)(=O)N3CCN(c4ccc(C(C)=O)cc4)CC3)c2)no1	i	nt	nt	?	-21%	-8%
Cc1cc(=O)n2nc(N3CCC(C(=O)NCCCOC(C)C)CC3)sc2n1	i	nt	nt	23%	0%	-3%
O=S(=O)(NCC(c1ccccc1)N1CCNCC1)c1ccc(Cl)cc1 (stereo not given)	?	-11%	-2%	13µM*	-101%	?
COc1ccc(C#Cc2cccc(-c3nc(C(=O)NCc4ccc(Oc5ccccc5)cc4)cc4c3[C@@H](CCO)N(S(=O)C(C)(C)C)C4)c2)cc1OC (stereo not given in full)	32µM*	nt	nt	?	16µM*	?
COc1ccc(CNC(=O)c2ccc(N3CCCC3)c(NC(=O)NCc3ccc(F)cc3)c2)cc1	?	nt	nt	?	-26%	-21%
SMILES	ATXN viability	VP16 counter	RORgamma inh	TGFb SMAD3 inh	HepG2 viability	ATXN2 expr inh
COc1cccc(CN(C)C(=S)Nc2cccc(C)c2)c1	i	?	11µM*	0%	3%	-15%
COc1ccc(OC)c(C2CC(=O)N3CN(c4ccccc4)CSC3=C2C#N)c1 (stereo not given)	?	13%	11µM*	-3%	1%	-15%
COc1cccc(/C=C/c2nc(C#N)c(N3CCN(C)CC3)o2)c1	i	nt	nt	-26%	-14%	-16%
O=c1cc(-c2ccco2)oc2c1ccc1ccccc12	i	-3%	10%	19%	-77%	-9%
CN1CCN(C(=O)C2=C[C@@H](c3ccc(C(F)(F)F)cc3)C[C@@H](OCc3ccc(CO)cc3)O2)CC1	i	-3%	-8%	-2%	-53%	-5%
CC(=O)c1cccc(NC(=S)NC(=O)c2ccccc2)c1	i	?	8.9µM*	4%	3%	25%
Cc1c(Cl)cccc1NC(=S)NC(=O)c1ccccc1	?	nt	nt	-14%	-19%	nt
COc1ccc(-c2nc(CSCC(=O)N3CCN(c4cccc(C)c4C)CC3)c(C)o2)cc1OC	32µM*	nt	nt	-27%	-38%	?
CC(C)(C)NC(=S)N/N=C/c1c(Cl)cccc1Cl	i	5µM*	4.5µM*	-21%	-25%	nt
S=C(NN=C(c1ccccc1)c1ccccn1)N(Cc1ccccn1)Cc1ccccn1	nt	nt	nt	?	-85%	0.89µM*
C[C@@H]1CN(Cc2ccc3c(c2)CN(Cc2cn[nH]c2-c2ccccc2)CCO3)C[C@H](C)O1	i	nt	nt	nt	nt	nt
C/C(=N\Nc1ccccc1)c1c(O)cc(C)oc1=O	i	-13%	10%	3%	-9%	-28%
CCOc1ccccc1CNC(=O)CN1C(=O)c2cccnc2Oc2ccc(C)cc21	nt	nt	nt	?	-11%	nt
Cc1ccc(/C=N/NC(=O)c2ccc(-n3cccc3)cc2)o1	i	?	18µM*	0%	-3%	-16%
COc1cc(CN2CCC3(CCC(CNC(=O)c4ccco4)O3)CC2)cc(OC)c1 (stereo not given)	i	nt	nt	nt	nt	nt
Cc1ccc(S(=O)(=O)/N=C(\Sc2ccccc2)c2ccccc2)cc1	?	-6%	-8%	-9%	-8%	20µM*
